# FLuc inh = firefly luciferase inhibition | P08659 | purified firefly luciferase, luminescence, 8 min | Potency, µM (highest dose often 57.1 µM), hits mostly inhibitors | hit rate 2.2% among 72,000; also: nearly all actives have a fitted effect of over 40% in size
#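 Substrate buffer containing 10 uM ATP (pH 7.2 imidazole, Mg2+, KCl, detergent, BSA) is dispensed, compound pinned in, then luciferase/luciferin detector mix added. After 8 min at ambient temperature, light output is measured.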
# ALOX15 inhib = blocks human 15-lipoxygenase activity; P16050; purified 15hLO-1, xylenol orange hydroperoxide absorbance; Potency, µM (doses to about 57.1 µM), most hits filed as inhibitors; hit rate 1.4% among 74,000; AID 887; also: nearly all actives have a fitted effect of over 55% in size
#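 Purified human 15hLO-1 (40 nM) in 25 mM Hepes pH 7.5, 0.01% Triton X-100, preincubated 15 min RT with compound, then 50 uM arachidonic acid for 6 min. Hydroperoxide read by ferrous/xylenol orange, 30 min; 573/405 nm absorbance ratio gave progress.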
# Bst PK mod = pyruvate kinase (B. stearothermophilus) modulation. purified pyruvate kinase, luminescence ATP production; ribose 5-phosphate activator present at AC10. Potency, µM. hit rate 1.2% among 51,000. AID 361; in the data active = potency below about 11 µM; inconclusive = mostly about 12 µM to 25 µM;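 the screen sought inhibitors and activators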
# TSHR ag = TSH receptor (human) agonism | P16473 | hit rate 0.48% among 73,000 | Potency, µM (top dose mostly 57.1 µM), actives largely listed as activators | HEK293-CNG-TSHR cells (CNG channel as cAMP sensor), membrane potential dye, cAMP; active = well fitted activation curve with a large enough effect in the main read-out, with a control signal flat, not every such curve was filed as active; inconclusive = small, poorly fitted or top-dose-only effect, or a change in a side signal; inactive = no such curve, though single readings can be large or run the other way; reference of the percent scale not stated here;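 also: the control signal comes from parental cells without the receptor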
# Target sequence (P16473 whole entry, looked up): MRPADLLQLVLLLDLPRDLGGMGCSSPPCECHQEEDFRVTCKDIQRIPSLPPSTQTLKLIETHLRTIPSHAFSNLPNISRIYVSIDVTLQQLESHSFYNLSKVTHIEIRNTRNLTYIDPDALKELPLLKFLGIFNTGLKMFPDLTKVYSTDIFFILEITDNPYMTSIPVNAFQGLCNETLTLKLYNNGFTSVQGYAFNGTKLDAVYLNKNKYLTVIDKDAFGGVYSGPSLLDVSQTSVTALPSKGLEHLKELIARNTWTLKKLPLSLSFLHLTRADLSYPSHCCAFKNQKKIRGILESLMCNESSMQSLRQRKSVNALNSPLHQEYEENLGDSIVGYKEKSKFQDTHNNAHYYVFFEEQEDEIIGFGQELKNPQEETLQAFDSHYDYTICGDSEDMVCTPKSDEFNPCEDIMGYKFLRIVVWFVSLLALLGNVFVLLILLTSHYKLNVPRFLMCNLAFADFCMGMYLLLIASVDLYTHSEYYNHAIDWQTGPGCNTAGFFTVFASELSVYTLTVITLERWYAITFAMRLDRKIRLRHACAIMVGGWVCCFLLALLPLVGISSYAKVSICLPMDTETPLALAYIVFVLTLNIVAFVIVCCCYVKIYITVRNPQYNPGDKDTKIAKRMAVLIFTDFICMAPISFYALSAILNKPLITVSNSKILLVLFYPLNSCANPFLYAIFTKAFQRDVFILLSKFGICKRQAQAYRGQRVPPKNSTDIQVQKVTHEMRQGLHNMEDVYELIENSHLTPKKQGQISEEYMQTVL
#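 HEK 293 cells stably expressing TSHR and a modified CNG channel, with CNG-only parental cells as counterscreen, were preloaded 60 min at room temperature with membrane potential dye containing 100 uM RO 20-1724. Compound exposure was 30 min, and depolarization was read as fluorescence at 590 nm.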
# HEK293 cAMP cs = raises cAMP in parental HEK293 cells, TSHR agonist counter-screen | parental HEK293 CNG cAMP sensor, membrane potential fluorescence | Potency, µM (highest dose often 57.1 µM), hits mostly activators | hit rate 2.5% among 73,000 | AID 938; also: nearly all actives have a fitted effect of over 55% in size
#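 Parental HEK 293 cells stably expressing a modified CNG channel (no TSHR) report cAMP rise as membrane depolarization. Membrane potential dye with 100 uM RO 20-1724 was loaded for 60 min at room temperature, then compound added for 30 min; fluorescence read at 590 nm.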
# Tau fil binding = tau filament binding. hit rate 2% among 71,000. recombinant tau filaments, thioflavin S fluorescence, 15 h; filaments grown with octadecylsulfate alongside compound. Potency, µM (titrated, usually from 57.1 µM). P10636. AID 596;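 also: actives lower thioflavin S fluorescence by blocking filaments or displacing dye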
#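 Assay mix: 1 uM His-tagged tau, 30 uM sodium octadecylsulfate, thioflavine S dye in HEPES/NaCl/DTT buffer. Compound is added prior to the inducer. Fluorescence after 15 h at 37 C.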
# A number is an active result; 0 = inactive; ? = inconclusive; - = no result shown; ! = a repeat was not active; [ ] = dose if it differs, or a comment. Sampled rows, rich in hits. Any-hit rate of the full collection: about 7.8%. Unless noted, calls follow the shape of the dose curve; as a rule, active = well fitted curve in the direction sought with a large enough effect; inconclusive = small, poorly fitted or top-dose-only effect, or another doubt; inactive = no such curve, though single readings can be large; an effect the other way counts as inactive or inconclusive.
SMILES,FLuc inh,ALOX15 inhib,Bst PK mod,TSHR ag,HEK293 cAMP cs,Tau fil binding
Cc1ccc2nc(SCc3nnc(-c4cccs4)o3)[nH]c2c1,0,0,0,0,0,0
CCc1nc(SCC(=O)Nc2ccc3c(c2)OCCO3)c2oc3ccccc3c2n1,0,0,0,-,0,0
CC#C[C@]1(O)CC[C@H]2[C@@H]3CCC4=CC(=O)CCC4=C3[C@H](c3ccc(N(C)C)cc3)C[C@@]21C,0,10µM,-,0,0,31.6µM
C=CCOc1c(CNc2nccs2)cccc1OCC,12.6µM,0,?,?,?,0
FC(F)(F)c1ccccc1-c1nccc(NCc2ccccc2)n1,0[2.29 µM],0,-,?,?,?
CCN(CC)S(=O)(=O)c1cccc(-c2nnc(SCCOc3ccccc3)o2)c1,0,0,0,?,7.9µM,0
O=C(Nc1ccccc1)c1ccc(Cc2nc3ccccc3[nH]2)cc1,-,0,-,0,0,-
COc1cccc(OC)c1OCCNCCO,-,0,-,?,?,-
CNc1nc(-c2ccc(Cl)cc2)cs1,10µM,0,8.1,0,0,0
O=C(O)[C@@H](O)[C@@H](O)[C@@H](O)[C@@H](O)c1nc2ccccc2s1,0[11.4 µM],0[11.4 µM],-,0[11.4 µM],0[11.4 µM],0[11.4 µM]
CC[C@@H]1O[C@]2(C=C[C@@H]1C)C[C@H]1C[C@H](CC=C(C)[C@@H](O[C@@H]3C[C@H](OC)[C@H](O[C@@H]4C[C@H](OC)[C@H](O)[C@H](C)O4)[C@H](C)O3)[C@@H](C)C=CC=C3CO[C@@H]4[C@@H](O)C(C)=C[C@@H](C(=O)O1)[C@]34O)O2,0,0,-,0,0,0
Cc1cccc2cc(C#N)c(NCCNC(=O)NC3CCCCC3)nc12,0,0,0,?,20µM,0
O=C(NCc1ccco1)c1sc(=S)n2c1[nH]c(=O)c1ccccc12,0,0,0,?,25µM,0
CN(Cc1ccco1)c1cc(-c2ccc3c(c2)OCO3)ncn1,0[2.29 µM],0,-,?,?,0
CCC/C=C(\CCC)C(NS(=O)(=O)c1ccc(C(F)(F)F)cc1)c1ccc(C(=O)OC)cc1 (stereo not drawn),-,-,-,0,0,0
CC(O)COC(C)(C)C (stereo not drawn),-,0,-,0,0,0
Cn1c(=O)n(CCC(=O)O)c2ccccc21,0,-,0,-,-,-
CCOC(=O)c1sc(=S)n(-c2cc(OC)ccc2OC)c1N,0,13µM,0,0[11.4 µM],0,0
Cn1c(C(=O)N(Cc2ccccc2)Cc2ccccn2)cc2sccc21,0,0,0,?,16µM,0
Cc1nc(/N=C(\N)Nc2ccccc2)nc2ccccc12,0,-,9.3,-,-,-
CCN(CC)S(=O)(=O)c1cccc(-c2nnc(SCCOc3ccccc3C)o2)c1,0,0,0,?,16µM,0
CCOC(=O)c1c(NC(=O)CN2CCOCC2)sc2c1CCCC2,0,25µM,0,-,0,0
CSc1nnc2c3ccccc3n(Cc3ccccc3)c2n1,0,0,0,?,20µM,0
Cc1cc(=O)[nH]c(S/C=C/c2ccccc2)n1,16µM,0,0,0,0,0
Cc1ccc(S(=O)(=O)N2Cc3ccccc3CC2C(=O)Nc2cc(C)on2)cc1 (stereo not drawn),0,0,-,25µM,0,0
SMILES,FLuc inh,ALOX15 inhib,Bst PK mod,TSHR ag,HEK293 cAMP cs,Tau fil binding
COC(=O)C1=C(C)NC(C)=C(C(=O)OC)C1c1cn(-c2ccccc2)nc1-c1ccco1,0,?,-,1.6µM,0,0
O=S1(=O)c2cccc3cccc(c23)N1Cc1nnc(-c2ccccc2Br)o1,0,0,2.1,?,?,0
N#CCCn1c(=O)c(-c2cc(F)cc(F)c2)nc2cnc(OCc3ccccc3)nc21,0[11.4 µM],0,-,0,0[0.457 µM],?
O=C(O)c1nc2cc(Cl)c(Cl)cc2[nH]c1=O,-,0,-,-,-,-
Cc1ccc(OCc2nnc(SCC(=O)c3ccccc3)n2Cc2ccco2)cc1,0,0,0,?,?,0
COc1ccc2c(c1)c(CC(=O)N1CCOCC1)c(C)n2C(=O)c1ccc(Cl)cc1,0,0,-,?,40µM!,0
c1cncc(-c2nc3c4ccccc4nc(N4CCC(N5CCCCC5)CC4)n3n2)c1,0,0,0,0[11.4 µM],0,0
Cc1ccc(-c2nn(-c3ccccc3)cc2C2SCC(=O)N2Cc2ccccc2)o1 (stereo not drawn),0,?,-,25µM,0,0
Nc1c(C(=O)c2ccc(F)cc2)oc2ccccc12,0,0,0,0,0,?
CCNc1ccc(S(=O)(=O)C(F)(F)F)cc1NC(=O)C12CCC(CC1)C2,0,0,0,?,16µM,0
O=S(=O)(NC1CCCCCC1)c1cccc2cccnc12,0,0,11,0,0,0
N#Cc1cccc(-c2nccc(-n3ccnc3)n2)c1,0[2.29 µM],10µM,-,0,0,0
Cc1ccnc(Nc2nc3ccccc3o2)n1,6.3µM,0,-,0,0,0
CCOC(=O)c1cnc2c(C#N)c(C)nn2c1-c1ccccc1,0,?,-,0,0,16µM
CCN(CC)C(c1ccc(C)cc1)c1nnnn1C1CCCCC1 (stereo not drawn),0,0,0,?,16µM,0
COCC(=O)O,-,0,-,?,?,0
Cc1onc(-c2ccccc2Cl)c1C(=O)Nc1ccc2c(c1)OCO2,-,0,-,0,0,-
COC(=O)c1cc(CSc2nc3ccc(C)cc3[nH]2)oc1C,-,0,0,?,20µM,0
CCOC(=O)c1c(NC(=O)CN2CCCCC2)sc2c1CCN(C(=O)OCC)C2,-,0,-,?,7.9µM,-
COc1ccc2oc(C(=O)C3CC3)c(N)c2c1,25µM,0,-,0,0,0
CCN(CC)S(=O)(=O)c1cccc(-c2nnc(C(=O)c3ccc(C(F)(F)F)cc3)o2)c1,0,0,0,0,0,16µM
COc1cccc2cc(-c3nnc(SCC(=O)Nc4cc(C(F)(F)F)ccc4Cl)n3N)oc12,0,0,0,?,25.1µM,0
N#C/C(=C\c1ccc(O)c(O)c1)C(=O)NCCCc1ccccc1,0,2.5µM,0,0,0,0
O=C(c1ccco1)[C@@H]1[C@@H]2C(=O)N(c3ccc(F)cc3)C(=O)[C@@H]2C2c3ccccc3C=CN21 (stereo partly drawn),0,0,0,0,0,0
COC(=O)[C@@]1(Cc2ccc(OC)cc2)[C@H]2c3cc(C(=O)N(C)C)n(CCc4ccc(O)c(OC)c4)c3C[C@H]2CN1C(=O)c1ccccc1,-,-,-,0,0,0
CCN(Cc1cc(Cl)cc(C)c1O)Cc1c(O)ccc2ccccc12,0[11.4 µM],0[11.4 µM],-,0[11.4 µM],0[11.4 µM],0[11.4 µM]
O=C(OCC(=O)N1CCc2ccccc21)c1cccnc1,0,0,0,0,0,0
COc1ccc(-n2c(=O)c(-c3cccs3)nc3cnc(N(C)C)nc32)cc1,0[11.4 µM],0,-,-,0,0
CCNc1nc(-c2ccc(Cl)cc2)cs1,13µM,?,10,0,0,0

# Screens deposited in PubChem BioAssay by National Center for Advancing Translational Sciences (NCATS).
